Source: PubChem BioAssay AID2116 (The Scripps Research Institute Molecular Screening Center, 2009)
Activity calls are given as the source filed them. How the calls were made is not given here.

Target: Mucolipin-3 (Homo sapiens) (UniProt Q8TDD5)
Experiment: TRPML3 and TRPML2 channel agonists, cell-based, patch clamp, Fura-2 profiling panel (AID 2116)
Settings: HEK293 cells expressing TRPML3-YFP, TRPML3 Patch Clamp Assay; patch clamp current at -80 mV

Sequence of Mucolipin-3 (Homo sapiens) (Q8TDD5 whole entry, looked up): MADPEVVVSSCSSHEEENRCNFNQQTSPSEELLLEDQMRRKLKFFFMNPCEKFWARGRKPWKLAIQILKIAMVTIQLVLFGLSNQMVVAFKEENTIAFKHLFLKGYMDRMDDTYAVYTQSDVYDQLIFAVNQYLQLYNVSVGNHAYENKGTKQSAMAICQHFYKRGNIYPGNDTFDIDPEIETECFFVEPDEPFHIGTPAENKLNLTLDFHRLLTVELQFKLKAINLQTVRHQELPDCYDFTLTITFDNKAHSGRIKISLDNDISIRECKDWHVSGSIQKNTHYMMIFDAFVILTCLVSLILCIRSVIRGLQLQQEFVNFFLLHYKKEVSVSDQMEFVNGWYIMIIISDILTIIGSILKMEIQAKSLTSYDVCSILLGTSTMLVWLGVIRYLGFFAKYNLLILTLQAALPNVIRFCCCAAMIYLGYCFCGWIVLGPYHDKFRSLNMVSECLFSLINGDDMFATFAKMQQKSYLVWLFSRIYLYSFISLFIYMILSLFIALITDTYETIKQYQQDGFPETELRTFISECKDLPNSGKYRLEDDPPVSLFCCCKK

| SMILES | current density [nA/pF] | outcome |
| --- | --- | --- |
| O=S(=O)(NC1CCCCC1N1CCOCC1)c1ccc(Cl)cc1 (stereo not given) | -0.55 | active; no effect on six other TRP channels |
| Cc1ccc(N2CCN(S(=O)(=O)N3CCCCC3)CC2)c(C)c1 | -0.42 | active; no effect on six other TRP channels |
| Cc1ccc(S(=O)(=O)Nc2ccccc2-c2ccccc2)cc1 | -0.02 | active; no effect on six other TRP channels |
| O=S(=O)(Nc1ccccc1N1CCOCC1)c1ccc(Cl)s1 | -0.37 | active; no effect on six other TRP channels |
| O=S(=O)(Nc1ccccc1N1CCCCC1)c1ccc(Cl)s1 | -0.24 | active; no effect on six other TRP channels |
